These results are taken from PubChem BioAssay (NCATS).

Inconclusive results are not listed. Active and inactive are the calls of the source. Calls follow the shape of the dose curve; as a rule, active = well fitted inhibition curve with a large enough effect; inconclusive = small, poorly fitted or top-dose-only effect; inactive = flat fitted curve, though single readings scatter.
% is scaled to controls: 0 for no effect and ±100 for the full control effect; potency is read from the fitted curve at half-maximal effect.

The assay has as its system NIH3T3. The experiment in a line: Cytotoxic Profiling of Annotated Libraries Using Quantitative High-Throughput Screening (AID 1296008). Also: nearly all actives have a fitted effect of over 60% in size. To be noted: Five cell lines viability, CellTiter-Glo ATP luminescence, 48-72 h; max response: hits give low values. Put shortly:
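Cells exposed to compounds for 48 or 72 hr at 37 degrees Celsius. Viability read as ATP-coupled luminescence with CellTiter-Glo after 10 min at room temperature.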
(In general: ATP-based viability assays read luminescence as a measure of living cells.)
For `COc1cc2c(cc1OC)N1C(=O)C[C@]34C=CCN5CC[C@@H]2[C@@H](CC3)[C@]514`, the max response is -2.04% (inactive). For `C=CC(C)(O)C(O)CC1C(C)(O)C(O)C(O)C2C(C)(C)CCCC21C` (stereo not given), the molecule was called inactive. Turning to `CNC(=S)NS(=O)(=O)c1cc(CCNC(=O)c2cc(Cl)ccc2OC)ccc1OC`, the max response is -5.29% (inactive). Still for that read-out and setting: with `O=C1CC2(CCCC2)[C@H](O)C(=O)N1CCCCN1CCN(c2ncccn2)CC1` the figure was -13.6% (inactive); with `C=C1CC23CC1CCC2C12OC(=O)C(C)(CCC1O)C2C3C(=O)O` (stereo not given), 3.76% (inactive). Consider `Cc1cc(Nc2cc(N3CCN(C)CC3)nc(/C=C/c3ccccc3)n2)n[nH]1`, for which the Potency was 2.31 µM (active).

For the molecule `CC(C)NCC(C(=O)N1CCN(c2ncnc3c2C(C)CC3O)CC1)c1ccc(Cl)cc1` (stereo not given), the max response was 3.08% (inactive). For the molecule `CC(=O)c1ccc(O[C@@H]2O[C@H](CO)[C@@H](O)[C@H](O)[C@H]2O)cc1`, the max response is -22.7% (inactive). Consider `CN(C)CCn1cc(S(=O)(=O)c2cccc(F)c2)c2cccnc21`, for which the max response was -4.92% (inactive). As for `C=C1OC2CC(C(=O)O)C=CC2NC1=O` (stereo not given), the max response is 0.0418% (inactive).

Take `O=C(O)c1ccc(CN2CCC(CN[C@@H]3C[C@H]3c3ccccc3)CC2)cc1`: the max response is -26% (inactive). In the case of `CCc1c(C)nc2c(-c3cnn(-c4cc(CO)ccn4)c3)c[nH]n2c1=O`, the max response is -6.61% (inactive). Turning to `CC1C(=O)CC2C3CCC(C(=O)O)C12CC3(C)CO` (stereo not given), the max response was -4.76% (inactive).

Turning to `C[C@H](NC(c1cccc2[nH]c(=O)c(=O)[nH]c12)P(=O)(O)O)c1ccc(Br)cc1` (stereo not given in full), the result was inactive. For `COC(=O)C12CCC(C)C(C)C1C1=CCC3C4(C)CCC(OC(C)=O)C(C)(C)C4CCC3(C)C1(C)CC2` (stereo not given), the molecule was called inactive.
